The panel holds about 79,000 compounds, 15% with a hit somewhere; the sample as a whole holds those more often. Unmarked numbers belong to inactive results. Active and inactive are the calls of the source. Rule as the data show it: active = growth inhibition above about 70%; inactive = the rest.
Experiment: NCI Yeast Anticancer Drug Screen. Data for the mlh1 rad18 strain (AID 175)
Conditions: S. cerevisiae mlh1 rad18 strain growth inhibition; at 5.0 µM (retest, dose inferred, filed as 0.5); hits give high values
Summary of the method: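 Vehicle-treated cultures served as the reference for growth inhibition in a yeast strain carrying DNA damage repair alterations exposed to each compound.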

Row | SMILES | growth inhibition
1 | COc1cccc2c1C(=O)c1c(O)c3c(c(O)c1C2=O)C[C@@](O)(C(C)=O)C[C@@H]3OC1CC(O)C(O)C(C)O1 (stereo partly specified) | 40%
2 | COc1cccc2c1C(=O)c1c(O)c3c(c(O)c1C2=O)C[C@@](O)(C(C)=O)C[C@@H]3OC1CC(N(C)C)C(O)C(C)O1 (stereo partly specified) | 97% (active)
3 | C[N+]1(C)CCC(c2ccccc2)(c2ccccc2)C(=O)C1 | -10%
4 | CC[C@@]1(OC(=O)C(N)CCCCN)C(=O)OCc2c1cc1n(c2=O)Cc2cc3ccccc3nc2-1 (stereo partly specified) | 48%
5 | CCN(CCO)CCNc1ccc(C)c2sc3ccccc3c(=O)c12 | 23%
6 | NC(=O)SCC(=O)NNc1ccccc1 | 14%
7 | CCN(CC)c1ccc(C(=C2C=CC(=[N+](CC)CC)C=C2)c2ccc(N(CC)CC)cc2)cc1 | 97% (active)
8 | Nc1ncnc2c(C3OC(CO)C(O)C3O)scc12 (stereo unspecified) | 14%
9 | Nc1ccc(Cn2ccc3c4c(N)nc(N)nc4ccc32)cc1 | 13%
10 | Cc1n(CC(C)C)c2c([n+]1C)C(=O)c1ccccc1C2=O | 68%
11 | c1ccc(Cc2cc3ccccc3c3ccccc23)cc1 | 4%
12 | Nc1nc(N)c2c(Cl)c(CNc3ccc(Cl)c(Cl)c3)ccc2n1 | 75% (active)
13 | C=C1CC2(CC(c3ccccc3OC)OC(c3ccccc3OC)C2)OC1=O (stereo unspecified) | 40%
14 | O=[N+]([O-])c1c(Cl)nc2ccccn12 | 2%
15 | C/C(=N\NC(=S)N1CCN(c2ccccn2)CC1)c1nccs1 | 38%
16 | Clc1nc(Cl)c(Cl)c(Cl)n1 | 39%
17 | COc1ccc(COc2ccc(C(=O)CCN3CCOCC3)cc2)cc1 | 51%
18 | O/N=C/c1cc(I)c(O)c(I)c1 | 98% (active)
19 | COC1OC2COC(c3ccccc3)OC2C(O)C1OS(=O)(=O)c1ccc(C)cc1 (stereo unspecified) | -1%

Row | SMILES | growth inhibition
20 | C=C1CC2(CC(c3ccccc3C)OC(c3ccccc3C)C2)OC1=O (stereo unspecified) | 80% (active)
21 | Cc1ccc2c(c1)C1(C)OC(C=CC1=O)O2 (stereo unspecified) | 94% (active)
22 | COc1cc(OC)c(OC)cc1/C=C\c1ccnc2ccccc12 | 13%
23 | Cc1n(Cc2ccccc2)c2c([n+]1C)C(=O)c1ccccc1C2=O | 78% (active)
24 | O=[N+]([O-])c1cc2c(cc1S(=O)(=O)O)C1C(C3C2C2(Cl)C(Cl)=C(Cl)C3(Cl)C2(Cl)Cl)C2(Cl)C(Cl)=C(Cl)C1(Cl)C2(Cl)Cl (stereo unspecified) | 8%
25 | CCOC(=O)Nc1c(C)cc(C)c(Br)c1C | 9%
26 | COc1cc2c(c(OC)c1OC)-c1ccc(SC)c(=O)cc1C(NC(=O)c1ccccc1)CC2 (stereo unspecified) | -6%
27 | CCCCCCCCCCS(=O)CC(CO)NC(=O)/C=C/c1c(C)[nH]c(=O)[nH]c1=O (stereo unspecified) | 53%
28 | C/C(N=NC(=S)N1CCCCCC1)=C1\C=CC=CN1O | 24%
29 | Cc1cc(NCCCCCCCNc2cc(C)nc3cc([N+](=O)[O-])ccc23)c2ccc([N+](=O)[O-])cc2n1 | 5%
30 | CC1CC[P+](c2ccccc2)(c2ccccc2)c2c1ccc1ccccc21 (stereo unspecified) | 64%
31 | O=C1C(Cl)=C(N2CCN(C3=C(Cl)C(=O)c4ccccc4C3=O)CC2)C(=O)c2ccccc21 | 26%
32 | CCN1CCC(O)(c2ccc(Oc3ccccc3)cc2)C(C(=O)c2ccc(Oc3ccccc3)cc2)C1 (stereo unspecified) | 18%
33 | Cc1ccc(NCCN(C)C)c2c(=O)c3cc(O)ccc3sc12 | 18%
34 | COc1ccc2nc(C)cc(NCCCCCCCCCNc3cc(C)nc4ccc(OC)cc34)c2c1 | -21%
35 | Cc1n(-c2ccccc2)c2c([n+]1Cc1ccc([N+](=O)[O-])cc1)C(=O)c1ccccc1C2=O | -8%
36 | CC1(O)Cc2c(O)c3c(c(O)c2CC1O)C(=O)C=CC3=O (stereo unspecified) | 9%
37 | c1ccc(C2=NC(c3ccccc3)=NS(S3=NC(c4ccccc4)=NC(c4ccccc4)=N3)=N2)cc1 (stereo unspecified) | 18%
38 | CC[C@](O)(CC(=O)O[C@H]1C(=O)O[C@@H]2C[C@H]3C(C)=CC(=O)[C@@H](O)[C@]3(C)[C@H]3[C@@]4(O)OC[C@]32[C@@H]1[C@@H](C)[C@H]4O)C(C)C | 50%

Same assay, conditions: S. cerevisiae mlh1 rad18 strain growth inhibition; at 50.0 µM (retest, dose inferred, filed as 5.0); hits give high values

Row | SMILES | growth inhibition
39 | COc1cccc2c1C(=O)c1c(O)c3c(c(O)c1C2=O)C[C@@](O)(C(C)=O)C[C@@H]3OC1CC(O)C(O)C(C)O1 (stereo partly specified) | 93% (active)
40 | COc1cccc2c1C(=O)c1c(O)c3c(c(O)c1C2=O)C[C@@](O)(C(C)=O)C[C@@H]3OC1CC(N(C)C)C(O)C(C)O1 (stereo partly specified) | 97% (active)
41 | C[N+]1(C)CCC(c2ccccc2)(c2ccccc2)C(=O)C1 | -14%
42 | CC[C@@]1(OC(=O)C(N)CCCCN)C(=O)OCc2c1cc1n(c2=O)Cc2cc3ccccc3nc2-1 (stereo partly specified) | 91% (active)
43 | CCN(CCO)CCNc1ccc(C)c2sc3ccccc3c(=O)c12 | 98% (active)
44 | NC(=O)SCC(=O)NNc1ccccc1 | 81% (active)
45 | CCN(CC)c1ccc(C(=C2C=CC(=[N+](CC)CC)C=C2)c2ccc(N(CC)CC)cc2)cc1 | 90% (active)
46 | Nc1ncnc2c(C3OC(CO)C(O)C3O)scc12 (stereo unspecified) | 63%
47 | Nc1ccc(Cn2ccc3c4c(N)nc(N)nc4ccc32)cc1 | 87% (active)
48 | Cc1n(CC(C)C)c2c([n+]1C)C(=O)c1ccccc1C2=O | 98% (active)
49 | c1ccc(Cc2cc3ccccc3c3ccccc23)cc1 | -2%
50 | Nc1nc(N)c2c(Cl)c(CNc3ccc(Cl)c(Cl)c3)ccc2n1 | 98% (active)
51 | C=C1CC2(CC(c3ccccc3OC)OC(c3ccccc3OC)C2)OC1=O (stereo unspecified) | 88% (active)
52 | O=[N+]([O-])c1c(Cl)nc2ccccn12 | 26%
53 | C/C(=N\NC(=S)N1CCN(c2ccccn2)CC1)c1nccs1 | 99% (active)
54 | Clc1nc(Cl)c(Cl)c(Cl)n1 | 98% (active)
55 | COc1ccc(COc2ccc(C(=O)CCN3CCOCC3)cc2)cc1 | 77% (active)
56 | O/N=C/c1cc(I)c(O)c(I)c1 | 98% (active)
57 | COC1OC2COC(c3ccccc3)OC2C(O)C1OS(=O)(=O)c1ccc(C)cc1 (stereo unspecified) | 49%

Row | SMILES | growth inhibition
58 | C=C1CC2(CC(c3ccccc3C)OC(c3ccccc3C)C2)OC1=O (stereo unspecified) | 90% (active)
59 | Cc1ccc2c(c1)C1(C)OC(C=CC1=O)O2 (stereo unspecified) | 99% (active)
60 | COc1cc(OC)c(OC)cc1/C=C\c1ccnc2ccccc12 | 83% (active)
61 | Cc1n(Cc2ccccc2)c2c([n+]1C)C(=O)c1ccccc1C2=O | 97% (active)
62 | O=[N+]([O-])c1cc2c(cc1S(=O)(=O)O)C1C(C3C2C2(Cl)C(Cl)=C(Cl)C3(Cl)C2(Cl)Cl)C2(Cl)C(Cl)=C(Cl)C1(Cl)C2(Cl)Cl (stereo unspecified) | 57%
63 | CCOC(=O)Nc1c(C)cc(C)c(Br)c1C | 22%
64 | COc1cc2c(c(OC)c1OC)-c1ccc(SC)c(=O)cc1C(NC(=O)c1ccccc1)CC2 (stereo unspecified) | 70% (active)
65 | CCCCCCCCCCS(=O)CC(CO)NC(=O)/C=C/c1c(C)[nH]c(=O)[nH]c1=O (stereo unspecified) | 92% (active)
66 | C/C(N=NC(=S)N1CCCCCC1)=C1\C=CC=CN1O | 44%
67 | Cc1cc(NCCCCCCCNc2cc(C)nc3cc([N+](=O)[O-])ccc23)c2ccc([N+](=O)[O-])cc2n1 | 88% (active)
68 | CC1CC[P+](c2ccccc2)(c2ccccc2)c2c1ccc1ccccc21 (stereo unspecified) | 97% (active)
69 | O=C1C(Cl)=C(N2CCN(C3=C(Cl)C(=O)c4ccccc4C3=O)CC2)C(=O)c2ccccc21 | 98% (active)
70 | CCN1CCC(O)(c2ccc(Oc3ccccc3)cc2)C(C(=O)c2ccc(Oc3ccccc3)cc2)C1 (stereo unspecified) | 40%
71 | Cc1ccc(NCCN(C)C)c2c(=O)c3cc(O)ccc3sc12 | 99% (active)
72 | COc1ccc2nc(C)cc(NCCCCCCCCCNc3cc(C)nc4ccc(OC)cc34)c2c1 | 93% (active)
73 | Cc1n(-c2ccccc2)c2c([n+]1Cc1ccc([N+](=O)[O-])cc1)C(=O)c1ccccc1C2=O | 96% (active)
74 | CC1(O)Cc2c(O)c3c(c(O)c2CC1O)C(=O)C=CC3=O (stereo unspecified) | 70% (active)
75 | c1ccc(C2=NC(c3ccccc3)=NS(S3=NC(c4ccccc4)=NC(c4ccccc4)=N3)=N2)cc1 (stereo unspecified) | 97% (active)
76 | CC[C@](O)(CC(=O)O[C@H]1C(=O)O[C@@H]2C[C@H]3C(C)=CC(=O)[C@@H](O)[C@]3(C)[C@H]3[C@@]4(O)OC[C@]32[C@@H]1[C@@H](C)[C@H]4O)C(C)C | 97% (active)
